B2AR arrestin ag – ADRB2 beta-arrestin recruitment | P07550 | HTLA Tango cells, beta-arrestin recruitment, luciferase luminescence, 18 h | Potency, µM (titrated, usually from 46.1 µM), usual class: activators | 44,000 tested, under 10 active;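 also: potency is read from the fitted curve at half-maximal effect; 0% = DMSO and full agonism = EC100 isoproterenol or metaproterenol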
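First, Tango cells carrying beta2-AR and beta-arrestin fusions received compound up to 46 microM. After 18 hr at 37 degrees C, luciferase substrate was added for 15 minutes, then luminescence gave %Activity for curve fitting.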
GALK inh – inhibits human galactokinase; P51570; recombinant GALK, Kinase-Glo ATP luminescence, 1 h; Potency, µM (titrated, usually from 57.5 µM), for inactives: at the highest dose activity, negative = inhibition, actives largely listed as inhibitors; 44,000 tested, under 10 active;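 also: plate controls were full GALK reaction for no effect and reaction lacking GALK for full effect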
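5 nM GALK with 35 µM ATP and 100 µM galactose in HEPES pH 8.0, MgCl2, NaCl, DTT, BSA; 1 h RT reaction, remaining ATP detected by Kinase-Glo Plus luminescence after 10 min; qHTS concentration series.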
NTMT1 inhibitor – NTMT1 methyltransferase inhibition | Q9BV86 | NTMT1 MTase-Glo SAH luminescence, purified enzyme | Potency, µM (doses to about 114 µM), without a hit: at the top dose activity change, negative = inhibition, usual class: inhibitors | 2.5% of 59,000 active | AID 1645870;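 also: potency is read from the fitted curve at half-maximal effect; plate controls were DMSO vehicle for no effect and no enzyme for full effect; nearly all actives have a fitted effect of over 65% in size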
Target sequence (Q9BV86 whole entry, looked up): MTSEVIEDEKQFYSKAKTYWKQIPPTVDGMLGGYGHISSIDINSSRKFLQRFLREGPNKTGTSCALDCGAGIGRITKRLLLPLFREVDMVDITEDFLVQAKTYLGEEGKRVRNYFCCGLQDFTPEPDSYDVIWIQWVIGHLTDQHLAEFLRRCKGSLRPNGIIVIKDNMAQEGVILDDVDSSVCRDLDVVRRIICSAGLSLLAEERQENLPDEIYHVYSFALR
FH mod – Identification of activators of human fumarate hydratase by quantitative high-throughput screening | AID 1347055, 2019 | 0.22% of 54,000 active | Potency, µM (titrated, usually from 79.9 µM), without a hit: at the highest dose activity change, negative = inhibition, actives largely listed as inhibitors | FH coupled MDH/diaphorase resazurin fluorescence, 15 min | Fumarate hydratase, mitochondrial (Homo sapiens), P07954; also: potency is read from the fitted curve at half-maximal effect; % is scaled to controls: 0 for no effect and ±100 for the full control effect; the screen sought activators but most active calls are inhibition curves; nearly all actives have a fitted effect of over 45% in size
TSG101-PTAP inh – TSG101-PTAP interaction inhibition, HIV-1 budding; Q99816; Fluorescence polarization, FITC-PTAP peptide/Tsg101, 20 min; Potency, µM (titrated, usually from 115 µM), hits mostly inhibitors; 44,000 tested, under 10 active; AID 1347069; also: potency is read from the fitted curve at half-maximal effect; 0% is about no effect
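qHTS FP binding, 20 min r.t.: 10 uM Tsg101 domain + 50 nM FITC-PTAP peptide, pH 7.5 HEPES buffer with TCEP and EDTA.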
CLK4 inh-1 – inhibits human CLK4 kinase in Kinase-Glo confirmation; 90% of 90 active; Potency, µM (titrated, usually from 76.9 µM), inactives show at the highest dose activity, negative = inhibition, hits mostly inhibitors; shares compounds with NTMT1 inhibitor; AID 493204; recombinant Clk4, Kinase-Glo ATP luminescence, 4.5 h
CLK4 inh-2 – blocks human CLK4 kinase in radiometric assay; shares compounds with NTMT1 inhibitor; Reaction Biology kinase assay, 10 uM ATP; Potency, µM, actives largely listed as inhibitors; 100% of 65 active; AID 504421; calls by dose curve
DYRK1A inh – DYRK1A kinase inhibition. Reaction Biology kinase assay, 10 uM ATP. 90% of 65 active. AID 504424. Potency, µM, most hits filed as inhibitors. shares compounds with NTMT1 inhibitor;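 active = compounds that showed inhibition of Dyrk1a and received a fitted potency; inactive = compounds that showed no inhibition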
CLK2 inh – blocks human CLK2 kinase in radiometric assay | shares compounds with NTMT1 inhibitor | Reaction Biology kinase assay, 10 uM ATP | Potency, µM, actives largely listed as inhibitors | 90% of 65 active;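 active = compound that inhibits Clk2 kinase in the dose series, with an IC50 potency reported; inactive = no inhibition seen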
CLK3 RBC – inhibitors of human CLK3 kinase; Potency, µM, actives largely listed as inhibitors; 40% of 65 active; recombinant CLK3 kinase assay, 10 uM ATP; shares compounds with NTMT1 inhibitor; AID 504428;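 active = compounds that inhibited Clk3 enough in the ten-dose series to give a half-maximal potency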
DYRK1B inh – inhibitors of human Dyrk1b kinase. shares compounds with NTMT1 inhibitor. Recombinant Dyrk1b kinase assay, 10 uM ATP. Potency, µM, hits mostly inhibitors. 80% of 65 active. AID 504429;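 active = compounds whose dose response shows an inhibitor phenotype against the kinase Dyrk1b; inactive = compounds showing no inhibitor phenotype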
CLK1 inh – inhibitors of human CLK1 kinase; shares compounds with NTMT1 inhibitor; recombinant Clk1 kinase assay, 10 uM ATP; Potency, µM, hits mostly inhibitors; 90% of 65 active; AID 504430;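 active = compounds that block the splicing kinase Clk1 enough to give a fitted half-inhibition concentration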
NNMT inh – blocks human NNMT methyltransferase. shares compounds with NTMT1 inhibitor. NNMT MTase-Glo luminescence, SAH detection. Potency, µM (highest dose often 57.1 µM), for inactives: at the highest dose activity, negative = inhibition, most hits filed as inhibitors. 10% of 120 active. AID 1645878
Target sequence (P40261 whole entry, looked up): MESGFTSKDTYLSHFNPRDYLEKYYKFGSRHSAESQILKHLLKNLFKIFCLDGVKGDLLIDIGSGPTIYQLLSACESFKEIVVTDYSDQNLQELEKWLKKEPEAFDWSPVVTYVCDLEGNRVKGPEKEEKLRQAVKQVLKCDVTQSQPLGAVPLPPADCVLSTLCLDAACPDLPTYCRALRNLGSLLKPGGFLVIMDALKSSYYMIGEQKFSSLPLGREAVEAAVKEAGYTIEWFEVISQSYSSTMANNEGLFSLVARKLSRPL
* marks the source's active call; other numbers are inactive results; i = inactive; ? = inconclusive; / = not tested or not shown; [ ] = dose if it differs, or a comment. This is one part of a sample in which hits are shown more often than they occur. Unless noted, calls follow the shape of the dose curve; as a rule, active = well fitted curve in the direction sought with a large enough effect; inconclusive = small, poorly fitted or top-dose-only effect, or another doubt; inactive = no such curve, though single readings can be large; an effect the other way counts as inactive or inconclusive.

SMILES	B2AR arrestin ag	GALK inh	NTMT1 inhibitor	FH mod	TSG101-PTAP inh	CLK4 inh-1	others
COc1cc(OC)c(NC(=O)Nc2ccccc2OCc2cc(=O)n3cc(C)ccc3n2)cc1Cl	i	-0.3%	-11.4%	-14.3%	i	/
O=C(O)CSc1cc(NS(=O)(=O)c2ccc(Br)cc2)c2ccccc2c1O	/	/	28.2µM*	15.8µM*	/	/	NNMT inh=?
COc1ccc(-c2cnc3c(-c4cccc5ncccc45)cnn3c2)cc1	/	/	-1.8%[57.5 µM]	10.2%	/	/
Cc1ccc(CNc2ncnc3ccc(-c4ccc([C@@H](C)O)o4)cc23)o1	/	/	?	/	/	0.184µM*
Cc1nnc(-c2cnn(C)c2N)n1CCCc1cccnc1	/	/	10.8%	/	/	/
Cc1csc(CNc2ncnc3ccc(-c4ccc(C(=O)O)o4)cc23)n1	/	/	-1.8%[57.5 µM]	/	/	0.367µM*	CLK4 inh-2=1.04*;DYRK1A inh=46.5µM*;CLK2 inh=9.46µM*;CLK3 RBC=i;DYRK1B inh=13.4µM*;CLK1 inh=16µM*
O=C([C@@H]1CCCN(c2ccc3[nH]c(C4(n5cc(Cl)cn5)CC4)nc3n2)C1)N1CCCC1	/	/	?	1.1%	/	/	NNMT inh=-10.9%
C=CC(=O)Nc1cccc(Oc2nc(Nc3ccc(N4CCN(C)CC4)cc3)ncc2Cl)c1	/	/	?	-8.8%	/	/
O=C(c1ccccc1)c1c(O)cc(O)cc1O[C@@H]1O[C@H](CO)[C@@H](O)[C@H](O)[C@H]1O	/	/	?	-6.5%[53.3 µM]	/	/
CCNC(=O)c1ccc(-c2ccc3ncnc(NCc4nccs4)c3c2)o1	/	/	?	/	/	0.519µM*	CLK4 inh-2=0.884*;DYRK1A inh=5.06µM*;CLK2 inh=18.9µM*;CLK3 RBC=i;DYRK1B inh=4.95µM*;CLK1 inh=7µM*
CS[C@H]1SC[C@@H]2C(=O)N(C)[C@H](C(C)C)C(=O)OC[C@H](NC(=O)c3cnc4ccccc4n3)C(=O)N[C@H](C)C(=O)N(C)[C@H]1C(=O)N(C)[C@H](C(C)C)C(=O)OC[C@H](NC(=O)c1cnc3ccccc3n1)C(=O)N[C@H](C)C(=O)N2C	/	/	-2.4%	/	/	/
CC(C)(O)CNc1nc(Nc2ccnc(C(F)(F)F)c2)nc(-c2cccc(C(F)(F)F)n2)n1	/	/	?	3.7%[53.3 µM]	/	/
Cc1ccc(CNc2ncnc3ccc(-c4ccc(C(=O)O)o4)cc23)o1	/	/	/	/	/	0.0733µM*	CLK4 inh-2=0.104*;DYRK1A inh=17.4µM*;CLK2 inh=1.36µM*;CLK3 RBC=i;DYRK1B inh=4.93µM*;CLK1 inh=1.56µM*
